The campaign covered roughly 220,000 compounds. About 130 (0.059%) were called active. Rule as the data show it: active = inhibition above about 25%; inactive = the rest. The sample as a whole holds a higher share of actives than the screen did.
molecular target: Furin (Homo sapiens) (UniProt P09958); test: furin protease activity blockers – biochemical, fluorescence intensity, primary screen (AID 463115); conditions: purified furin, fluorogenic substrate cleavage, hits give high values; at 30 µM unless noted
Sequence (P09958 108-714 limits assumed): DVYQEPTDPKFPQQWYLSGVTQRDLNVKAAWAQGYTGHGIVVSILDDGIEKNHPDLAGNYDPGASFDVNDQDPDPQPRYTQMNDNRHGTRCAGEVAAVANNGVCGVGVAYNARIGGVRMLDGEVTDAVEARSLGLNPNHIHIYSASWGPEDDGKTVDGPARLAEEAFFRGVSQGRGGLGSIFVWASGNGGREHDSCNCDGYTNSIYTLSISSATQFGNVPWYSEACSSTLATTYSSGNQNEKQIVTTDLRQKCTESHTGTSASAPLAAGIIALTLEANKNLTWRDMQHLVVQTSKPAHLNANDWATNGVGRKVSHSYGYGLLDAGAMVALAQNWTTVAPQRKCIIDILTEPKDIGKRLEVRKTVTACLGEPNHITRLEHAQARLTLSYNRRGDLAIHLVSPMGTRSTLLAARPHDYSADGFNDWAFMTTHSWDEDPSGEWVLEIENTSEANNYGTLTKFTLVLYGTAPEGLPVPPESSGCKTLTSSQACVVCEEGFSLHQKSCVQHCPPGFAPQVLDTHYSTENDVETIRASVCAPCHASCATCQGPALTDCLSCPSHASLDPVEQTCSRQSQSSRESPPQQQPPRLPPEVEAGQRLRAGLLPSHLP

inhibition, active:
CC(=O)c1sc(NC(=O)c2ccc(C)cc2)nc1C 26.4% [at 20 µM]
CC(=O)NC(C)c1nc2ccccc2n1Cc1ccccc1F (stereo unspecified) 29.1% [at 20 µM]

inhibition, inactive:
CSc1ccccc1-c1nnc(-c2ccc(Cl)cc2)o1 -17.9% [at 20 µM]
Cc1ccc(NC(=S)N(CCN(C)C)Cc2cccs2)cc1C -9.92%
CSc1ccc(C#N)cc1NC(=O)c1ccc(Cl)cc1 -25.3% [at 20 µM]
CCc1cc(Br)ccc1NC(=O)C1CCCO1 (stereo unspecified) -9.19% [at 20 µM]
COc1cc([C@H](Cc2ccccc2)NC(C)=O)oc(=O)c1 -28.7%
Cc1ccc(N(Cc2cc3ccccc3[nH]c2=O)C(=O)c2cccs2)cc1 -16%
O=C(O)Cc1csc(NC(=O)CSc2nnnn2-c2ccc(O)cc2)n1 -27.1%
Cc1cc2nc(-c3ccc(NC(=O)c4cccnc4)cc3)oc2cc1C -16%
CCC(C)(C)NC(=O)CN(C(=O)C(=O)Nc1ccc2c(c1)OCCO2)C(C)(C)CC -14.5%
Cc1cc(Cl)c(S(=O)(=O)N(C)C)cc1OCC(N)=O -12.9% [at 20 µM]
CNC(=S)N/N=C/c1cn(Cc2ccc(C)cc2)c2ccccc12 -4.13%
COc1ccc(C(=O)NC(=S)Nc2ccc(Cl)cn2)cc1OC -15.4%
CC(C)(C)c1nc2ccccc2c(=O)n1N1C(=O)c2ccccc2C1=O -15.6% [at 20 µM]
Cc1ccc(N(C(=O)Cc2cccs2)C2C=CS(=O)(=O)C2)cc1Cl (stereo unspecified) -2.17%
O=C(Nc1ccccc1-c1nnn(CC(=O)N2CCCc3ccccc32)n1)c1cccc(Cl)c1 -12.2% [at 20 µM]
O=c1[nH]c(CCl)nc2cc(-c3ccc(Cl)cc3)sc12 -0.616% [at 20 µM]
Cc1nnsc1C(=O)N/N=C/c1cccc(C(F)(F)F)c1 0.985%
CC1=CC=CN2C1=NC(=O)CC2(C)C(=O)N(CC(=O)NC1CCCC1)c1ccccc1C (stereo unspecified) -22.6%
CCC(=O)Nc1sc(C(=O)Nc2ccccc2)c(C)c1C(=O)OC -21.3%
Clc1ccc(C[n+]2cc(-c3ccccc3)n3c2CCC3)cc1 -20.2%
Fc1ccc(COc2cccc(-c3n[nH]c(=S)o3)c2)cc1 -11.9%
COc1ccccc1N1CCN(/N=C\C(Br)=C\c2ccccc2)CC1 -19%
COc1cccc(OCc2cc(/C=N/NC(=O)c3nc(Cl)c(Cl)c(N)c3Cl)ccc2OC)c1 -20.2% [at 20 µM]
CCCCNC(=O)N1CCN(S(C)(=O)=O)CC1 -17.1%
CN(C)c1ccc(/C=N/NC(=O)C(O)c2ccc(Br)cc2)cc1 (stereo unspecified) -19%
COc1cc(C)c(S(=O)(=O)N2CCOCC2)c(C)c1C -15.3%
COc1cccc(/C=N/NC(=O)CNC(=O)c2ccc(S(=O)(=O)N3CCOCC3)cc2)c1OC -9.37%
CC1=C(C)C(=O)OC(C(C)C2CCC3C4CC=C5CC(OC6OC(COC7OC(CO)C(O)C(O)C7O)C(O)C(O)C6O)CC(O)C5(C)C4CCC23C)C1 (stereo unspecified) -28.1%
CC(C)Oc1ccccc1C(=O)NC(CO)C(=O)O (stereo unspecified) -21.8%
NC(N)=Nc1nc2ccc(Br)cc2c(=O)[nH]1 -13.8%
CC1=C[C@H]2Cc3cc(C)cc(C)c3S(=O)(=O)[C@@H]2C=C1 -14.9%
Cc1c(Br)cc(C(=O)N2CCCCCC2)c(C)c1C -19.1% [at 20 µM]
NC(N)=NCCCc1cn(CC(=O)N2CCNCC2)nn1 -18.6%
Cn1c(CCCOc2ccc(Cl)cc2Cl)n[nH]c1=S -27%
COC(=O)c1sc(NC(=S)NC(=O)c2ccc(C)cc2)nc1C -11.8%
COC(=O)C1=C(N)Oc2c(oc(CO)cc2=O)C1c1c(F)cccc1Cl (stereo unspecified) -27.8%
Cc1ccc(NC(=O)C(=O)NCc2ccco2)c(C)c1 -25.7%
C=CCOC(=O)C1=C(C)NC(C)=C(C(=O)OCC=C)C1c1cccs1 -8.1% [at 20 µM]
O=C(Nc1cccc(Cl)c1)c1cc([N+](=O)[O-])ccc1N1CCN(CCO)CC1 -21.2%
Cc1nc(CNS(=O)(=O)c2cc([N+](=O)[O-])ccc2C)cs1 10.1%
COc1ccc(CCNC(=O)C(=O)NCc2ccccc2C)cc1OC -21%
C=Cn1c(C(=O)O)ccc1-c1ccc(OC)cc1 -9.46%
CCCc1c(C(=O)O)cnn1-c1ccc(Cl)cc1 -33.8%
Cn1c(SCC(=O)c2ccc(F)cc2)nnc1-c1ccccn1 -22.4%
COc1ccc(C2=NOC3(CC(=O)N(c4ccc(Cl)cc4)C3=O)C2)c(OC)c1 (stereo unspecified) -21.1% [at 20 µM]
CC1CCCC(C)N1/N=C/c1ccccc1OC(F)F (stereo unspecified) -34.3%
C[n+]1ccc(/C=C/c2c[nH]c3ccccc23)cc1 3.06%
CCC(=O)NC(Nc1nc2ccc(C)cc2s1)(C(=O)OC)C(F)(F)F (stereo unspecified) -11.3% [at 20 µM]
COc1ccc(NC(=O)C(NC(C)=O)C(=O)NCc2ccccc2Cl)cc1 (stereo unspecified) -24.7% [at 20 µM]
CC(C)(C)C(=O)OCc1nc(-c2ccc(O)c(O)c2)cs1 -19.6%
NS(=O)(=O)c1ccc(NC(=O)COC(=O)c2ccco2)cc1 -19.1%
CSc1ccc(C(=O)C2CCCN(C(=O)c3ccc(C)nc3)C2)cc1 (stereo unspecified) -11.4%
C=CCn1c(C(C)NC(=O)CC)nc2ccccc21 (stereo unspecified) -10.5% [at 20 µM]
COc1ccc2c(CC(=O)OCC(=O)Nc3ccccc3[N+](=O)[O-])coc2c1 -10.8%
O=C1N=C(N2CCc3ccccc3C2)S/C1=C\c1ccc(O)cc1 -5.76%
CCn1c(=O)c([N+](=O)[O-])c(NCc2ccc3c(c2)OCO3)c2ccccc21 -12.9%
Cc1nn(C)cc1C(=O)Nc1ccccc1Br -17.2%
COc1cc(OC)c(C(=O)OC(C)C(=O)Nc2cc(C(F)(F)F)ccc2Cl)cc1OC (stereo unspecified) -12.3%
O=C(/C=C/c1ccccc1)Nc1nnc(SCC(=O)c2ccc3ccccc3c2)s1 -20.8%
Cc1ccc(/C=C/C(=O)O)cc1S(=O)(=O)N1CCC(Cc2ccccc2)CC1 -29.9%
COCCN1C(=O)N[C@@H](CCc2ccccc2)[C@H](C(C)=O)[C@H]1C -15.4%
O=C(CSc1nc2ccc([N+](=O)[O-])cc2[nH]1)c1ccc(Cl)cc1 -10.5%
C#CCO[C@@H]1C[C@H](n2cnc3c(=O)[nH]c(NC(=O)C(C)C)nc32)O[C@@H]1CO -9.33%
O=C(C1=C[C@H](c2coc3ccccc3c2=O)C[C@H](OCc2ccc(CO)cc2)O1)N1CCN(Cc2ccccc2)CC1 -22.1%
CCC(=O)N(Cc1cc2ccccc2[nH]c1=O)c1ccc(OC)cc1 -11.6%
CC(C)CCN1CCN(Cc2ccc(C(F)(F)F)cc2)CC1CCO (stereo unspecified) -11.2%
O=C(O)/C(=C/c1cccnc1)NC(=O)c1ccccc1 -17.1%
COc1ccc(OC)c(S(=O)(=O)NCCC(C)C)c1 -25.7%
CCCN(CCC)CC(O)COc1ccccc1C(=O)Nc1ccccc1 (stereo unspecified) -22.6%
COc1ccc(C(=O)Nc2c(Cl)cc(Cl)cc2C(=O)N2CCC(C)CC2)cc1 -7.28%
O=C(c1ccc(OC2CCN(C(=O)c3cccnc3)CC2)cc1)N1CCCCCC1 -20.3%
N#Cc1ccccc1NC(=O)COc1c(Br)cc(Br)c2cccnc12 -14.7%
CCCCNC(=O)OC(C)CNC(=O)OC (stereo unspecified) -9.97% [at 20 µM]
O=C(NNc1cc(Cl)ccc1Cl)c1cccnc1Cl -21.6%
O=C(Nc1cccnc1)c1cc2cc(Br)ccc2oc1=O -18%
CCCOn1c(-n2nc(C)cc2C)nc2ccccc2c1=O -1.39% [at 20 µM]
CC1=C(C)CC(C(=O)NC(C)CCc2ccccc2)C(C(=O)O)C1 (stereo unspecified) -15%
O=c1oc2ccccc2cc1-c1cn(-c2ccccc2)c(=S)[nH]1 -34.3%
Cc1cc(NC(=O)CSc2nc3ccccc3n2CC(C)C)no1 -16.9%
CC(C)(C)NC(=O)/C(=C/c1cccnc1)NC(=O)c1ccco1 -17%
CCN(C(=O)CSc1nnc2ccccn12)C1CCS(=O)(=O)C1 (stereo unspecified) -27.8%
O=C(Nc1cnn(Cc2ccc(Cl)cc2)c1)C1CCCC1 -14.4% [at 20 µM]
CCCCc1ccc(NC(=S)N2CCCC(CO)C2)cc1 (stereo unspecified) -6.03%
O=C(CC1SCCNC1=O)Nc1ccc(Cl)c(Cl)c1 (stereo unspecified) -21.8%
CC(C)NC(=O)C(=O)N/N=C/c1ccco1 -9.76% [at 20 µM]
CCOC(=O)CCCNC(=O)COC(=O)c1cc(Br)c(Br)s1 -22.9%
C/C(=N\Nc1nc2ccccc2[nH]1)c1cccs1 -12.4%
CC12CN3CCN(CC(C3)/C1=N\NC(=O)c1ccccc1N)C2 -14.7%
C=CCn1c(Cn2nnc3ccccc32)nnc1SCC(=O)N/N=C/c1cc(Br)cc(OC)c1O 1.52% [at 20 µM]

— PubChem BioAssay AID463115 (University of Pittsburgh Molecular Library Screening Center, 2010)
